p53 reactivator: restores transcriptional activity of mutant p53 | H1299 p53-A138V BP100-luciferase reporter, luminescence, 24 h | Potency, µM (top dose mostly 92.2 µM), without a hit: top-dose activity change, positive = activation, actives largely listed as activators | 320,000 tested, 0.063% active | AID 504706; also: potency is read from the fitted curve at half-maximal effect; % of control where 0% means no effect; nearly all actives have a fitted effect of over 45% in size
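p53-null H1299 cells stably carrying temperature-sensitive p53-A138V and a BP100-luciferase reporter were pinned with compounds (4-point, 1:5 series) and held 24 hrs at 37 deg C. Luminescence was read 10 min after detection reagent.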
A549 viability: counter-screen for Nrf2 inhibitors: cytotoxicity in A549 cells | Potency, µM (series often up to 46 µM), without a hit: top-dose activity change, negative = cytotoxicity, usual class: inhibitors | 390,000 tested, 0.16% active | AID 504648 | A549 ARE-Fluc cells, CellTiter-Fluor viability, 18-24 h; also: potency is read from the fitted curve at half-maximal effect; % is scaled to controls: 0 for no effect and ±100 for the full control effect
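A549 ARE_Fluc cells in 5% FBS OPTI-MEM were exposed to compounds in concentration-response for 18-24 h at 37 deg C. Viability was read by CellTiter-Fluor fluorescence (Ex 405/Em 525) after 30 min, before the luciferase read.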
IL-2 act: IL-2 activation; IL-2 activation reporter assay, cell-based qHTS; stimulated with anti-CD3/CD4/CD28 beads; in transgenic mouse T cells; activation, % (series mostly up to about 46 µM); 360,000 tested, 0.065% active; AID 652025; in the data active = activation above about 50%; inconclusive = mostly about 30% to 49%; also: 0% is about no effect
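Unstimulated transgenic mouse T cells, 750 per well, received compound and, after 60 minutes, anti-CD3/anti-CD4 bead plus anti-CD28 stimulation. EGFP and DsRed were quantified after 18 hours.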
Nrf2 ARE act: activators of Nrf2 (ARE) signaling; AREc32 ARE-luciferase reporter (MCF7-derived line), luminescence, 24 h; Potency, µM (highest dose often 46.1 µM), for inactives: at the top dose activation, actives largely listed as activators; 410,000 tested, 0.31% active; AID 624171; also: potency is read from the fitted curve at half-maximal effect; % of control where 0% means no effect; nearly all actives have a fitted effect of over 65% in size
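Each well held 1000 AREc32 cells, which were incubated with compound for 24 hr at 37 deg C after overnight attachment, and ARE reporter activity was quantified by firefly luciferase luminescence.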
Nrf2 block: inhibitors of Nrf2 signaling; A549 ARE-Fluc reporter, luciferase luminescence, 18-24 h; Potency, µM (series often up to 46 µM), inactives show at the highest dose activity change, negative = inhibition, actives largely listed as inhibitors; 360,000 tested, 2.1% active; also: potency is read from the fitted curve at half-maximal effect; % is scaled to controls: 0 for no effect and ±100 for the full control effect; nearly all actives have a fitted effect of over 60% in size
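A549 ARE_Fluc cells, 5000/well, 5% FBS OPTI-MEM; compounds in dose-response, 18-24 h at 37 °C/5% CO2; CellTiter-Fluor viability read (Ex 405/Em 525), then BugLite luciferase luminescence = Nrf2 activity.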
BRCA1 expr act: increases BRCA1 expression. 380,000 tested, 1.1% active. AID 624202. Potency, µM (series often up to 46.1 µM), inactives show at the top dose activation, hits mostly activators. MCF7-BRCA1-FFLuc reporter, luminescence, 48 h; response scale: scaled: vehicle 0%, 10 µM genistein 100%; also: potency is read from the fitted curve at half-maximal effect; nearly all actives have a fitted effect of over 80% in size
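48 h compound treatment of MCF7-BRCA1-FFLuc cells (phenol-red free MEM, 37 °C), then 15 min with luciferase substrate and luminescence imaging.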
* = called active by the depositor; [ ] = dose if it differs, or a comment. The list is not random: actives were taken first. Their share in the collection is about 3.2%. Unless noted, calls follow the shape of the dose curve; as a rule, active = well fitted curve in the direction sought with a large enough effect; inconclusive = small, poorly fitted or top-dose-only effect, or another doubt; inactive = no such curve, though single readings can be large; an effect the other way counts as inactive or inconclusive.

What do the screens show for `CCCCN(C)CCCNC(=O)C1CCN(c2nc3ccc(CC)cc3s2)CC1`?
A549 viability: -1%; Nrf2 ARE act: 11%; Nrf2 block: 10%[9.27 µM]

Results for COCCCNC(=O)c1ccc([N+](=O)[O-])cc1 ?
p53 reactivator: 8%; A549 viability: -1%; IL-2 act: -2; Nrf2 ARE act: 0%; Nrf2 block: 18%; BRCA1 expr act: 1%

How did C/C(=C\c1ccccc1)C(=O)Nc1ccc(Cl)cn1 do in these assays?
p53 reactivator: -24%; A549 viability: 5%; IL-2 act: 1; Nrf2 ARE act: 7%; Nrf2 block: inconclusive; BRCA1 expr act: 7.9µM*

What do the screens show for `Cc1ccc(OCCCn2c(=O)sc3ccccc32)cc1`?
p53 reactivator: -3%; A549 viability: 18%; IL-2 act: 0; Nrf2 ARE act: 3%; Nrf2 block: -5%; BRCA1 expr act: 43%

What do the screens show for `COc1ccc(-c2noc(CSc3nc(N)cc(=O)[nH]3)n2)cc1OC`?
A549 viability: 7%; Nrf2 ARE act: 7%

Results for CCOC(=O)c1cnc(-c2ccccc2)nc1Oc1ccc(OC)cc1 ?
p53 reactivator: -2%; A549 viability: 2%; IL-2 act: -3; Nrf2 ARE act: 0%; Nrf2 block: 4%; BRCA1 expr act: 3%

Results for CCOC(=O)c1csc(NC(=O)c2cccs2)n1 ?
p53 reactivator: inconclusive; A549 viability: 0%; IL-2 act: 0; Nrf2 ARE act: 5%; Nrf2 block: 0%; BRCA1 expr act: 7.9µM*

What do the screens show for `CCN(CC)S(=O)(=O)c1cccc(C(=O)Nc2nc3cc4c(cc3s2)OCCO4)c1`?
p53 reactivator: 2%; A549 viability: inconclusive; IL-2 act: -3; Nrf2 ARE act: 0%; Nrf2 block: 15µM*; BRCA1 expr act: -64%

How did O=C(c1ccc2c3n(nc2c1)-c1ccc(Cl)cc1CO3)N1CCCCC1 do in these assays?
p53 reactivator: inconclusive; A549 viability: 1%; IL-2 act: 0; Nrf2 ARE act: 4%; Nrf2 block: inconclusive; BRCA1 expr act: inconclusive

What do the screens show for `Cc1ccc(NC2=C(Cl)C(=O)c3ccccc3C2=O)cc1`?
p53 reactivator: 5µM*; A549 viability: inconclusive; IL-2 act: 0; Nrf2 ARE act: inconclusive; Nrf2 block: 23%; BRCA1 expr act: -64%

How did Fc1ccc(/C=N/NC2=Nc3cccc4cccc2c34)cc1 do in these assays?
p53 reactivator: 46%; A549 viability: -25%; IL-2 act: 119*; Nrf2 ARE act: 20%; Nrf2 block: inconclusive; BRCA1 expr act: -27%

Results for CC(=O)c1cccc(S(=O)(=O)N2CCN(c3nc(-c4cccs4)nc4ccccc34)CC2)c1 ?
A549 viability: 4%; Nrf2 block: 5%; BRCA1 expr act: 0%

Results for CN(C(=O)c1ccc(NC(=O)Cc2ccc(NC(=O)C3CCCN(C(=O)CCc4ccccc4)C3)cc2)cc1)C1CCCC1 (centres undefined) ?
A549 viability: -6%; IL-2 act: 0; Nrf2 ARE act: 4%; Nrf2 block: 23µM*; BRCA1 expr act: -41%

Results for O=C(N/N=C/c1ccco1)c1ccc2nc[nH]c2c1 ?
p53 reactivator: 5%; A549 viability: 0%; IL-2 act: 0; Nrf2 ARE act: 3%; Nrf2 block: -5%; BRCA1 expr act: 4%

What do the screens show for `COc1cccc(Cn2c(=O)n(CCc3ccccc3)c(=O)c3c2c2cc(OC)ccc2n3C)c1`?
A549 viability: -1%; Nrf2 ARE act: 0%; Nrf2 block: 26%; BRCA1 expr act: 10%

What do the screens show for `O=C(Nc1cccc([N+](=O)[O-])c1)C(=O)N1CCCCC1`?
p53 reactivator: 9%; A549 viability: -11%; IL-2 act: 1; Nrf2 ARE act: 16%; Nrf2 block: inconclusive; BRCA1 expr act: 4.5µM*

What do the screens show for `COc1ccc(C2=Nn3c(nnc3-c3cccc(OC)c3OC)SC2)cc1`?
A549 viability: -7%; Nrf2 block: 15%

Screens: PubChem, National Center for Advancing Translational Sciences (NCATS)
